From PubChem BioAssay AID738 (SRMLSC, 2007)
Screen size: about 98,000 compounds; about 4,900 (5%) were called active. Cut-off read from the data, not from the text of the source: active = inhibition above about 30%; inactive = the rest. The full list was thinned out, with actives kept by preference.

Assay: yeast control strain growth suppression – counter-screen for post-Golgi transport modulator project, primary screen (AID 738)
Settings: efflux-deficient yeast background strain, growth absorbance A615, 16 h; at 10 µM; hits give high values

SMILES | inhibition
CCC(C)Sc1nnc(-c2c[nH]c3ccccc23)n1CCOC (centres undefined) | 0.59% (inactive)
COc1ccc(C2CC(c3ccccc3)Nc3ncnn32)cc1 (centres undefined) | 6.21% (inactive)
Cc1cc([N+](=O)[O-])c(N2CCC[C@@H]2C(=O)O)c([N+](=O)[O-])c1 | 18.4% (inactive)
Cn1nnnc1SCC(=O)Nc1ccccc1C(=O)NC1CC1 | 2.02% (inactive)
CCCOc1ccccc1C1CC(=O)Nc2cc3c(cc21)OCO3 (centres undefined) | 34.1% (active)
CCOc1cc2[nH]c(=S)n(CCCN3CCCC3=O)c(=O)c2cc1OCC | 35.1% (active)
CCOC(=O)CCP(=O)(O)C(O)(c1ccccc1)c1ccccc1 | 2.13% (inactive)
NC(=O)N1CCCC1C(=O)Nc1ccc(Cl)c(Cl)c1 (centres undefined) | -1.15% (inactive)
O=S(=O)(c1ccccc1)N(CC(O)CN1CCCCC1)c1ccccc1 (centres undefined) | -1.97% (inactive)
Nc1ccc(-c2sc(N)nc2-c2ccccc2)cc1 | 2.78% (inactive)
COC(=O)NC1(C(F)(F)F)NC(=O)N(C2CCCCC2)C1=O (centres undefined) | -7.51% (inactive)
O=C(Nc1cc(-c2nn(CC(=O)N3CCCCC3)c(=O)c3ccccc23)ccc1N1CCOCC1)c1ccc(Cl)cc1 | 0.85% (inactive)
C=CCOc1c2ccc(C(=O)N(CC)c3ccc(OC)cc3)cc2nn1C | 7.7% (inactive)
Cc1cc(OC(=O)c2ccc(Cl)cc2)cc(=O)n1C | -4.12% (inactive)
Clc1ccccc1SCc1nc2ccccc2[nH]1 | 9.02% (inactive)
O=C1N(Cc2ccc3c(c2)OCO3)c2ccccc2C1(O)c1c[nH]c2ccccc12 (centres undefined) | 38.7% (active)
CCN(CC)C(=O)CSc1nnc(-c2cccc(OC)c2)o1 | 2.38% (inactive)
Cc1cccc(C(=O)Nc2ccccc2-c2nnn(CC(=O)Nc3ccc4c(c3)OCCO4)n2)c1 | 6.95% (inactive)
COC(=O)c1ccc(C(=O)OC)c(NC(=S)N2CCCCC2)c1 | 5.49% (inactive)
COc1cc(SC)ccc1C(=O)NCCOc1ccccc1Cl | 28.9% (inactive)
Cc1ccc2c(c1)c1ncn(CCC3=CCCCC3)c(=O)c1n2C | 21.9% (inactive)
CC1CC2=C(CC1/C=N/NC(N)=S)C(C)(C)CCC2 (centres undefined) | 90.2% (active)
CCOc1ccc(Nc2nc(Cc3nnc(SCC(=O)NC4CCCC4)n3C)cs2)cc1 | 5.32% (inactive)
CCOc1cc(-c2cc(-c3ccc(OC)cc3)nc(N)c2C#N)ccc1O | -2.55% (inactive)
CCOc1ccccc1NC(=O)Nc1cc(OC)ccc1OC | 14.3% (inactive)

SMILES | inhibition
O=C(Cn1nnc(-c2ccccc2)n1)NCc1ccc2c(c1)OCO2 | 2.85% (inactive)
Cc1ccc(-c2noc(CSc3nnnn3-c3ccccc3)n2)cc1 | 48.9% (active)
Cc1cc(C)n(-c2nc(SCC(=O)N3CCCC3)c3c4c(sc3n2)CCCC4)n1 | 24.5% (inactive)
O=C1c2cccc3cc(Br)cc(c23)C(=O)N1Nc1ccccc1 | 12.1% (inactive)
CN(CC#CCC(c1ccccc1)c1ccccc1)C(C)(C)C | 15.3% (inactive)
C=CCCC(=O)Nc1nc(C)c(-c2csc(Nc3ccc(Cl)cc3)n2)s1 | 50.3% (active)
Cn1c(NN)nc2sc3c(c2c1=O)CCC3 | 7.4% (inactive)
Cc1ccc(C(=O)OC2=CC(=O)CC(C)(C)C2)cc1 | -1.57% (inactive)
CCOC(=O)c1c(NC(=S)NC(=O)c2ccco2)sc2c1CCCC2 | 3.33% (inactive)
COCCNC(=O)c1onc(CSc2cccc(C)c2)c1C(=O)O | -8.59% (inactive)
COc1ccc(-c2cc(C)nc3nc(N)nn23)cc1 | 5.75% (inactive)
CCN(CC)c1nc(-c2ccccc2)cc(C(F)(F)F)c1C#N | 13.7% (inactive)
COc1ccc(NC(=O)C(NC(C)=O)C(=O)NCc2ccccc2Cl)cc1 (centres undefined) | 14% (inactive)
CC(C)n1c(C(O)c2ccccc2)nc2ccccc21 (centres undefined) | 1.26% (inactive)
O=C(Nc1ccc(Br)cc1)C1CCC(=O)N1Cc1ccccc1Cl (centres undefined) | -0.46% (inactive)
CSc1ccc(C#N)cc1NC(=O)c1cccc(Cl)c1 | 15.8% (inactive)
Cc1ccc(CNC(=O)CCNC(=O)Cn2ccc3ccccc3c2=O)cc1 | 7.83% (inactive)
Cc1cccc(CSc2nnc(NC(=O)CSc3nnc(C)s3)s2)c1 | 22.5% (inactive)
CC(Oc1ccc(-c2ccccc2)c(F)c1)c1ccn(S(=O)(=O)c2cccc3ccccc23)n1 (centres undefined) | 7.08% (inactive)
NC(=O)c1nsc(C(=O)N(CC(=O)NCc2ccc(F)cc2)Cc2ccco2)c1N | -18.4% (inactive)
CCC(=O)N(Cc1ccccc1)c1ccccn1 | 1.04% (inactive)
CCN(CC)S(=O)(=O)c1ccc2nc(COC(=O)c3n[nH]c4ccccc34)[nH]c2c1 | 7.74% (inactive)
CC(C)OC(=O)CN1C(=O)c2ccccc2C1=O | 7.83% (inactive)
COc1ccc(C2Nc3ccccc3C(=O)N2Cc2ccccc2)cc1Cn1nnc2ccccc21 (centres undefined) | 13.4% (inactive)
CCc1ccc(C(=O)CSc2nnc(C)c(=O)[nH]2)cc1 | 22% (inactive)

SMILES | inhibition
Fc1ccc(-n2c(Cc3ccccc3)nnc2SCc2nc(-c3ccc(Cl)cc3)no2)cc1 | 46.4% (active)
CCOC(=O)C1CCN(c2ncnc3c2oc2ccc(Br)cc23)CC1 | 47.4% (active)
CC(=O)N1Cc2ccccc2CC1C(=O)O (centres undefined) | -1.83% (inactive)
COC(=O)CN(C(=S)Nc1ccc(Cl)cc1)C1CC(=O)N(c2ccc(OC)cc2)C1=O (centres undefined) | 7.41% (inactive)
Cc1ccc(/C=N/NC(=O)C(NC(=O)c2ccccc2)c2n[nH]c(=O)c3ccccc23)cc1 (centres undefined) | 13.9% (inactive)
CCCCN(CC)C(=O)CN(C)S(=O)(=O)c1cccc2nsnc12 | 7.72% (inactive)
Cc1cccc(N2CCN(C(=O)CN(C)S(=O)(=O)c3ccc4c(c3)CCC(=O)N4)CC2)c1C | 6.36% (inactive)
Cc1cc(C(=O)Nc2c(C)n(C)n(-c3ccccc3)c2=O)cs1 | 2.08% (inactive)
COc1ccccc1CNC(=O)c1ccc(SC)cc1OC | 17.5% (inactive)
Cn1nc(-c2ccc(Cl)cc2)c2cc(C(=O)NCc3ccco3)sc21 | 34.4% (active)
COc1ccccc1N1CCN(Cc2nnnn2CCc2ccccc2)CC1 | 7.81% (inactive)
Cc1cc2c(c(=O)n1C)C(C(C)C)C(C#N)=C(N)O2 (centres undefined) | -3.4% (inactive)
O=C(CSc1nnc(-c2ccco2)n1Cc1ccccc1)NC(=O)NCc1ccco1 | -1.05% (inactive)
CCOC(=O)C1CCN(C(=O)c2oc3ccc(S(=O)(=O)N4CCCCCC4)cc3c2C)CC1 | 8.75% (inactive)
CCOC(=O)c1cc2sccc2n1Cc1ccc(C#N)cc1 | 33.7% (active)
O=C(COc1ccc(Cl)cc1)Nc1ccccc1CO | 36.8% (active)
CCCCC(=O)Nc1ccc2c(c1)OCCO2 | -0.45% (inactive)
Cc1nc(NC2=NC(C(=O)Nc3ccc(Cl)cc3)CC(=O)N2)nc2ccccc12 (centres undefined) | -4.48% (inactive)
O=C1/C(=C/c2cccs2)CCc2ccccc21 | 12.8% (inactive)
COc1ccc(OCC(=O)NN2Cc3ccccc3C2=N)cc1 | 30.9% (active)
Cc1ccc(SCC(=O)c2sc(-c3ccccc3)nc2C)cc1 | -6.19% (inactive)
CC12c3ccccc3C(c3ccccc31)C1C(=O)N(Cc3cccnc3)C(=O)C12 (centres undefined) | 4.53% (inactive)
Cc1nnc(SCC(=O)N/N=C/c2cn(-c3ccccc3)nc2-c2ccc(F)cc2)n1-c1ccccc1 | 4.61% (inactive)
COC(=O)c1cc(NC(=O)C2C3C=CC(C3)C2C(=O)O)cc(C(=O)OC)c1 (centres undefined) | 6.4% (inactive)
C=C(C)COc1ccc(-c2n[nH]c(C)c2-c2ccccc2OC)c(O)c1 | 7.96% (inactive)

SMILES | inhibition
CC(C)=CC(=O)Nc1nnc(-c2ccc(F)cc2)s1 | -0.29% (inactive)
Cc1ccc(SCc2cc(=O)[nH]c(N3CCCCC3)n2)cc1 | 7.96% (inactive)
O=C(C(NS(=O)(=O)c1cccc2nsnc12)c1ccccc1)N1CCN(c2ccccc2)CC1 (centres undefined) | 2.02% (inactive)
N#CC1=C(N)N(c2ccc(F)cc2)C(=O)C1 | 1.63% (inactive)
O=C(NC1CCCCC1)N1CCc2[nH]c3ccccc3c2C1 | -9.69% (inactive)
CC1CCc2c(sc(NC(=O)c3ccc(Cn4cc(Br)cn4)o3)c2C(N)=O)C1 (centres undefined) | 10.8% (inactive)
COc1cccc(NC(=O)Cc2ccc(C)cc2)c1 | 2.33% (inactive)
Nc1nc(Br)c2ccccc2c1-c1ccc(F)cc1 | 11.8% (inactive)
COc1cccc(NC(=O)C2c3cc(OC)c(OC)cc3C(=O)N(C)C2c2cccnc2)c1 (centres undefined) | -0.14% (inactive)
Cc1ccc(C(=O)N2CCCCCC2)cc1Br | 16.6% (inactive)
O=C(N/N=C\c1ccc(-c2ccc(Cl)c(Cl)c2)o1)C(=O)N1CCCC1 | -8.31% (inactive)
CC(Oc1ccc2ccccc2c1)C(=O)NNC(=S)NC(=O)c1ccco1 (centres undefined) | 96.2% (active)
CCn1c(SCC(=O)Nc2ccc(OC)c(OC)c2)nnc1-c1c[nH]c2ccccc12 | 7.39% (inactive)
COc1ccc(OCC(=O)NCCc2ccc(S(N)(=O)=O)cc2)cc1 | -0.6% (inactive)
Brc1ccc(C2=CC(c3ccco3)n3ncnc3N2)cc1 (centres undefined) | 19.2% (inactive)
COc1ccc2nc(N3CCCC(O)C3)c(C#N)cc2c1 (centres undefined) | 6.9% (inactive)
COc1cccc(-c2cc3nc4c(c(N5CCC6(CC5)OCCO6)n3n2)CCCC4)c1 | 77.5% (active)
Cc1[nH]n(-c2cccc(Cl)c2)c(=O)c1/C=N/n1c(C)nc2ccccc2c1=O | 9.33% (inactive)
CCN(Cc1cc2cc(C)ccc2[nH]c1=O)S(=O)(=O)c1ccccc1 | 32.2% (active)
FC(F)(F)c1cc(-c2ccco2)nc(NCc2ccc(Cl)cc2)n1 | 25.8% (inactive)
O=C1c2cccc3cccc(c23)N1CN1CCN(c2ccccn2)CC1 | 32.2% (active)
N=c1oc2ccccc2cc1C(=O)N/N=C/c1ccccc1 | -3.5% (inactive)
COc1ccc(C)cc1NC(=O)c1[nH]c(C)c(C(C)=O)c1C | 55% (active)
O=C(Cc1ccc(-n2c(=O)[nH]c3ccccc3c2=O)cc1)N1CCN(c2cccc(Cl)c2)CC1 | 37.3% (active)
